# Screening data deposited in PubChem by several laboratories.
# TAG inh = inhibitors of triacylglycerol accumulation, primary screen, cell-based, uHTS, fluorescence, H9c2; H9c2 cells, Nile Red lipid (TAG) fluorescence; cells loaded with 200 µM oleic acid; inhibition, % at 12.5 µM; actives 0.66% (n = 230,000); AID 651582, 2012;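 active = pattern-corrected inhibition of lipid staining of at least 50% with the nuclear-stain viability signal not falling by more than 50%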;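 note: 0% = DMSO wells and 100% = triacsin C control wells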
# CHT block = inhibitors of human choline transporter CHT; High affinity choline transporter 1 (Homo sapiens), Q9GZV3; B-score at 10 µM; CHT-expressing cells, membrane potential dye, choline response; hits give low values; actives 0.86% (n = 310,000);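 active = B-score over 3 SD under the library average, and starting fluorescence ratio not unusually high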;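 note: choline stimulus applied at its EC90 after an EC20 pre-addition; B-score computed on integrated fluorescence ratio after choline addition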
# Target sequence (Q9GZV3 whole entry, looked up): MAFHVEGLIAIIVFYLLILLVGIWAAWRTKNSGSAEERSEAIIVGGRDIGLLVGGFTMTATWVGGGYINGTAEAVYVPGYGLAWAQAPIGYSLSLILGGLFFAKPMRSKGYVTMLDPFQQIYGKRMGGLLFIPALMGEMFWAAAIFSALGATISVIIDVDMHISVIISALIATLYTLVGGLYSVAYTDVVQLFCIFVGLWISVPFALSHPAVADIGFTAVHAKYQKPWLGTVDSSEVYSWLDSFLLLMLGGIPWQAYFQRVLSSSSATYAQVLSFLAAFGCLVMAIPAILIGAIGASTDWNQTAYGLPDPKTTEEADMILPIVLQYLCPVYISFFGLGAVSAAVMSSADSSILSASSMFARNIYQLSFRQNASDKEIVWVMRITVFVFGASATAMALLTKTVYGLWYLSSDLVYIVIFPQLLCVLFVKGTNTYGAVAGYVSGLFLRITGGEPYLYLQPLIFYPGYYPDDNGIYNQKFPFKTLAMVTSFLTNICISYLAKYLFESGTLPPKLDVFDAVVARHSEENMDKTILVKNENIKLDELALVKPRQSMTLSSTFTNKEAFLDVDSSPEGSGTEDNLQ
# beta cell repl = inducers of MIN6 beta-cell proliferation, primary screen, ATP luminescence, uHTS; MIN6 cells proliferation, ATPlite luminescence, 48 h; cells starved in 0.2% serum; 100% = growth in 10% serum; proliferation, % at 10 µM; actives 0.29% (n = 330,000); AID 2380, 2010;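 active = compounds whose signal lies at least 3.5 SD above the mean of all wells on their plate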;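 note: 0% = DMSO-treated cells in low-serum medium and 100% = 10% serum control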
# CHT PAM = CHT positive allosteric modulators, primary screen, cell-based, membrane potential dye, choline EC20 | CHT-expressing cells; hits give high values; LV-AA mutant CHT in HEK293 cells | B-score at 10 µM | actives 0.49% (n = 310,000) | AID 488977, 2010;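 active = initial fluorescence not abnormally high and integrated response B-score, plate-corrected, over 3 SD above library mean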
# CHT inh conf = CHT inhibitors, confirmation, cell-based, membrane potential dye, duplicate | actives 70% (n = 2,400) | CHT-expressing cells, choline membrane potential dye; LV-to-AA substituted CHT, HEK293 cells | CHT activity remaining % of control (hits give low values), % at 10 µM | shares compounds with CHT block;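 active = choline transporter activity left, mean of duplicates at 10 µM, below buffer-only control mean minus 3 SD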;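 note: depolarization triggered by choline at its EC90 following an EC20 pre-addition; 0% = hemicholinium-3 full block and 100% = buffer-only control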
# HEK293 MPD ctr = membrane potential effects in parental HEK293, counter-screen for CHT inhibitor project, cell-based, membrane potential dye; shares compounds with CHT block; choline response; active = decrease or increase beyond buffer ±3SD; membrane potential ratio readout (active if shifted either direction beyond buffer ±3SD; no single direction) at 10 µM; actives 4% (n = 2,400); AID 493222, 2011;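 note: parental cells lack the transporter so any hit is non-specific; ratio is peak minus trough fluorescence over baseline after EC90 choline challenge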
# Active calls of the source: *; i = inactive; . = no result shown. Most compounds without a hit are left out; they make up all but 1.7% or so of the library.
SMILES,TAG inh,CHT block,beta cell repl,CHT PAM,CHT inh conf,HEK293 MPD ctr
CCCCn1c(SCC(=O)N2CCC(C)CC2)nc2ccsc2c1=O,.,i,-2,i,60%*,i
CC(=O)/C(=N\Nc1ccc(C)cc1)Sc1nncn1C,4,i,0,i,.,.
CCc1ccc2oc(C(=O)NCC(c3ccc(OC)cc3)N3CCCCC3)c(C)c2c1 (centres undefined),.,-6*,-5,i,61%*,i
CC(NC(=S)Nc1ccccc1C(F)(F)F)C1CC2CCC1C2 (centres undefined),-6,i,-2,i,.,.
C=C[C@@]1(C)CC(=O)[C@]2(O)[C@@]3(C)[C@@H](O)CCC(C)(C)[C@@H]3[C@H](OC(C)=O)[C@H](O)[C@@]2(C)O1,.,-8.1*,6,i,37%*,i
CCOc1ccc(S(=O)(=O)Nc2cccc(C(=O)NCC(c3ccccc3)N(C)C)c2)cc1 (centres undefined),8,-7.6*,-4,i,16%*,i
CCC1CCCCN1CCCNC(=O)c1ccc2c(c1)c(C)c(C)n2C (centres undefined),.,-5.7*,-6,i,35%*,i
CC(C)(C)N/N=C/c1cc(Cl)cc([N+](=O)[O-])c1O,.,-5.8*,0,i,59%*,i
Cc1ccc(OCC(=O)Nc2cccc(-c3nnc(-c4ccccc4)o3)c2)cc1,.,i,-3,i,.,.
O=C(Cc1ccc([N+](=O)[O-])cc1)OCc1c(F)cccc1Cl,.,i,-1,i,.,.
CC1CCCCC1NC(=O)C1CCC(CNc2c(N3CCCCC3)c(=O)c2=O)CC1 (centres undefined),12,i,-1,i,.,.
CC(=O)NC(=Cc1ccccc1)C(=O)N1CCCC1C(=O)O (centres undefined),-7,.,.,.,.,.
CS(=O)(=O)c1ncc(Cl)c(C(=O)Nc2ccc(N3CCOCC3)cc2)n1,.,-6.9*,-4,i,56%*,i
CC(C)(C)NS(=O)(=O)c1cc(C(=O)Nc2sccc2C#N)ccc1Cl,.,-5.3*,-2,i,i,i
O=C(NC1CCN(S(=O)(=O)c2cccc(Cl)c2)CC1)C1CCCCC1,.,i,0,i,.,.
CCC(C(=O)NCc1ccccc1OC)c1ccccc1 (centres undefined),-13,i,-2,i,i,i
CC(=O)Nc1c2c3c(cccc3n(C)c1=O)C(=O)c1ccccc1-2,10,-5.9*,-4,i,45%*,2.4*
COc1ccc(S(=O)(=O)N2CCN(c3nn(C)c(=O)n(C)c3=O)CC2)cc1,-4,.,-3,.,.,.
O=C(O)CSc1cc(C(=O)c2cc(F)ccc2O)cn2c(=O)c3c(-c4ccccc4)csc3nc12,-7,-7*,-6,i,26%*,i
Cc1csc(NC(=O)CSc2nnc(C)n2Cc2ccco2)n1,-13,i,-2,i,.,.
COc1ccc(C)cc1NC(=O)c1ccccc1NS(=O)(=O)c1ccc(Cl)s1,-21,-7.5*,-6,i,15%*,i
CCn1nc(NC(=O)c2ccco2)c2cc3ccccc3nc21,.,i,2,i,.,.
C#CC[N+](CC)(CC)CC#Cc1ccccc1,11,-7.7*,4,i,35%*,i
NN1C(=O)NC(c2ccccc2)(c2ccccc2)C1=O,-10,i,-2,i,.,.
CC1CC(C)(C)N(C(=O)CN2C(=O)c3ccccc3C2=O)c2ccccc21 (centres undefined),.,-16*,-3,i,62%*,i
SMILES,TAG inh,CHT block,beta cell repl,CHT PAM,CHT inh conf,HEK293 MPD ctr
COc1cc(OC)c2c(-c3ccccc3)cc(=O)oc2c1C(CCN1CCOCC1)c1ccc(N(C)C)cc1 (centres undefined),10,.,.,.,.,.
CCN(CC)S(=O)(=O)c1ccc(OC)c(NC(=S)Nc2ccc(C)c(C)c2)c1,.,-6*,-6,i,53%*,i
O=C(CN1C(=O)NC2(CCCc3ccccc32)C1=O)NCc1cccs1 (centres undefined),-2,.,-3,.,.,.
CC(=O)c1ccc(S(=O)(=O)N2CCN(C(=O)c3ccc(COc4ccccc4)o3)CC2)cc1,-9,.,-1,.,.,.
O=C(Nc1ccc2c(c1)OCO2)c1cc(C2CCCCN2C(=O)c2ccccc2)on1 (centres undefined),2,.,.,.,.,.
CC1CC1C(=O)OCC(=O)NNC(=O)c1ccc([N+](=O)[O-])cc1 (centres undefined),7,.,0,.,.,.
O=C(Nc1ccc(F)cc1F)c1csc(-c2ccncc2)n1,-4,i,1,i,.,.
Cc1ccc2cccc(CC(=O)NN)c2c1,-3,.,.,.,.,.
Oc1c(Br)cc(Br)cc1C=Nc1ccc2c(c1)OCO2,.,-6.4*,-5,i,i,i
COc1ccc(-n2c(C)cc(C(=O)CSc3nnc(-c4ccoc4C)n3C)c2C)cc1,26,-5.1*,0,i,66%*,i
CN(Cc1ccccc1)C1(CNC(=O)CCC(F)(F)F)Cc2ccccc2C1,3,i,-2,i,.,.
COc1cc(/C=C2/C(=O)ON=C2c2ccccc2)ccc1O,.,-6.7*,-1,i,37%*,i
Cc1cc(C)c(NC(=O)CNC(=O)COC(=O)C2=COCCO2)c(C)c1,-12,i,-4,i,.,.
Cc1nn(CC(=O)NC(=O)c2ccccc2)c(C)c1[N+](=O)[O-],-6,.,-1,.,.,.
Cc1c(CCC(=O)NCCCn2ccnc2)c(=O)oc2c(C)c3occ(C(C)(C)C)c3cc12,.,-5.5*,-8,i,29%*,i
Cc1noc(C)c1CN1C(=O)c2ccccc2C1=O,-14,i,-1,i,.,.
CC1CCCC(C)N1CCCNC(=O)CN1C(=O)c2cccnc2Oc2ccc(Cl)cc21 (centres undefined),2,-7.1*,0,i,19%*,i
O=C(O)C1OCC2(CO1)COC(C(=O)O)OC2 (centres undefined),-3,.,.,.,.,.
CC(C)n1c(=O)[nH][nH]c1=S,5,i,-2,i,.,.
Cc1ccc(-n2c(C)nnc2SCC(=O)NC2CCCC2)cc1,17,i,0,i,.,.
O=C(CCc1nc2ccccc2[nH]c1=O)N/N=C/c1ccccc1,-10,i,-2,i,.,.
